A selection: hits, their analogues and other compounds. The true share with any hit is near 2.5%.
Cruzain inh noDet: inhibitors of Trypanosoma cruzi cruzain without detergent | actives 2.3% (n = 200,000) | purified cruzain, Z-FR-AMC fluorescence, no detergent | AID 1476 | Potency, µM, for the others: max response, negative = inhibition, most hits filed as inhibitors | P25779;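 also: plate controls were enzyme without inhibitor for no effect and buffer without enzyme for full effect; nearly all actives have a fitted effect of over 40% in size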
Target sequence (P25779 123-467 limits assumed): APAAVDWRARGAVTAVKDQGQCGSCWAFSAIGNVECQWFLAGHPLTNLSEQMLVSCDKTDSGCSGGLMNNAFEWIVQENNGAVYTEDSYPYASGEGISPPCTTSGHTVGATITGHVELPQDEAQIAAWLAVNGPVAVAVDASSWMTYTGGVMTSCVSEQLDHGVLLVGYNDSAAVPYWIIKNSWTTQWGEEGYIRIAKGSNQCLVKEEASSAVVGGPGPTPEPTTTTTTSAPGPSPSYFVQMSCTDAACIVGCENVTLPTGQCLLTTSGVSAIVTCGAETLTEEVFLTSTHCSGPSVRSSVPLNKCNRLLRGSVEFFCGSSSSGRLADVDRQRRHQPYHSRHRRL
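Purified cruzain at 1.5 nM, pre-incubated 15 min with compound at room temperature in 100 mM sodium acetate pH 5.5, 5 mM DTT, 0.00005% Triton X-100. Reaction started with 2 uM Z-FR-AMC; AMC fluorescence increase over 60 s gives rate.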
Cruzain inh Det: inhibitors of Trypanosoma cruzi cruzain with detergent; P25779; purified cruzain, Z-FR-AMC fluorescence, 0.01% Triton; Potency, µM, for the others: max response, negative = inhibition, hits mostly inhibitors; actives 0.43% (n = 200,000); AID 1478;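 also: plate controls were neutral wells for no effect and buffer without enzyme for full effect; nearly all actives have a fitted effect of over 40% in size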
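Read-out: AMC fluorescence (360 nm excitation, 450 nm emission), four reads over 2 min, first-to-third difference used. Conditions: cruzain 1.5 nM, Z-FR-AMC 2 uM, pH 5.5 acetate, 5 mM DTT, 0.01% Triton X-100.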
The depositor's hits bear a star; ? = inconclusive; ! = a repeat was not active. Calls follow the shape of the dose curve; as a rule, active = well fitted curve in the direction sought with a large enough effect; inconclusive = small, poorly fitted or top-dose-only effect, or another doubt; inactive = no such curve, though single readings can be large; an effect the other way counts as inactive or inconclusive. Potency is read from the fitted curve at half-maximal effect.

SMILES	Cruzain inh noDet	Cruzain inh Det
O=C1CS(=O)(=O)C2(C(=O)N(Cc3ccccc3)c3ccccc32)N1c1ccc(F)c(Cl)c1 (stereo unspecified)	2µM*	-2%
Cc1ccc(-c2nc3ccccc3o2)cc1NC(=S)NC(=O)c1cccs1	?	-3%
CCCCn1c(=O)n(-c2ccc(Br)cc2F)c(=O)c2c3c(sc21)CN(C(C)=O)CC3	?	-9%
Cc1cccn2c(Nc3ccccc3)c(-c3cccs3)nc12	-4%	-10%
O=C(CSc1ccccc1)NCc1ccc2c(c1)CCN2C(=O)c1ccc(F)cc1	2%	-2%
CCCn1c(C)nc2c(Nc3ccccc3)nc(C)nc21	-2%	-5%
Cn1cc(-c2cc3n(n2)CCC(=O)N3CCCC(=O)Nc2ccccc2F)c2ccccc21	?	-3%
CC(=O)N/N=C/c1cc([N+](=O)[O-])ccc1OCCOc1ccccc1	3%	2%
CCCCCC(=O)Nc1nc(C)c(-c2csc(Nc3cc(OC)ccc3OC)n2)s1	?	5%
CCCC(C(=O)NCc1ccccc1)N(C(=O)Cn1nnc(-c2cccs2)n1)c1ccc2c(c1)OCCO2 (stereo unspecified)	20µM*	1%
CCC12C(=O)C(CC)(C(c3ccccc3)=C1c1ccccc1)[C@@H]1C(=O)N(c3ccc(C)cc3)C(=O)C12 (stereo partly specified)	?	-4%
CCc1cccc(NC(=O)CN(c2ccc(C)cc2)S(=O)(=O)c2cccs2)c1	-13%	-9%
CCOc1ccccc1Nc1nc(-c2sc(NC(=O)c3ccc([N+](=O)[O-])cc3)nc2C)cs1	6.3µM*	1%
Cc1ccc(-c2nc3c4ccccc4n(CC(=O)N4CCN(c5ccc(F)cc5)CC4)c(=O)n3n2)cc1	4%	1%
CCOc1ccc(Br)cc1S(=O)(=O)Nc1ccc(NC(=O)c2ccccc2F)cc1	25µM*	-3%
Cc1cccc(CS(=O)(=O)c2nnc([C@H](Cc3ccccc3)NC(=O)OC(C)(C)C)o2)c1	16µM*	16µM*
N#Cc1c(-n2ncnc2-c2ccccc2Cl)sc2c1CCCCC2	16%	1%
O=C(NC(=S)Nc1ccc(N2CCOCC2)c(Cl)c1)c1sc2ccccc2c1Cl	?	-5%
CC(NC(=O)C1CCN(S(=O)(=O)c2ccc(F)cc2)CC1)c1ccccc1 (stereo unspecified)	1%	?
CCOc1ccc2[nH]c(=O)c(CN(CCO)Cc3nnnn3CCc3ccccc3)cc2c1	6%	-2%
Cc1nc(C(=O)Nc2cccc(Cl)c2Cl)nn1-c1cc(OC(C)C)c(Cl)cc1Cl	?	-2%
COc1cccc(NC(=O)C2CCN(S(=O)(=O)c3ccc4[nH]c5c(c4c3)CCCCC5)CC2)c1	20µM*	-2%
CCCCCc1ccc(-c2ccc(C(=O)Oc3ccc(C(=O)OC)cc3)cc2)nc1	-4%	-1%
O=C(CSc1oc(-c2ccc(F)cc2)nc1S(=O)(=O)c1ccccc1)c1ccc(Cl)cc1	32µM*	-5%
O=C(NCCc1ccccc1)c1ccc2c(c1)N(Cc1ccc(F)cc1)C(=O)CS2	-13%	1%
SMILES	Cruzain inh noDet	Cruzain inh Det
CC(C)(C)c1ccc(O)c(CN(Cc2cc(C(C)(C)C)ccc2O)C2CCCCC2)c1	3%	2%
O=C(O)c1cc2c(ccc3ccccc32)oc1=O	10µM*	?
Cc1ccc(S(=O)(=O)N2CCC(C(=O)Nc3ccc(C)c(Cl)c3)CC2)cc1	13%	?
CN(C)c1cccc(C(=O)OC(C(=O)Nc2ccc([N+](=O)[O-])cc2Br)c2ccccc2)c1 (stereo unspecified)	16µM*	-2%
Cc1cc2nnc(SCC(=O)NCc3cccs3)n2c(N)n1	-8%	1%
O=C(NCC(c1ccc2c(c1)OCO2)N1CCOCC1)c1ccccc1F (stereo unspecified)	-17%	-2%
Cc1ccc2nc(CSc3nnc(NC(=O)COc4ccccc4)s3)cc(=O)n2c1	14%	3%
Cc1cc(C(=O)N/N=C/c2ccc(Cl)c([N+](=O)[O-])c2)c(C)n1-c1ccc(F)cc1	7.9µM*	1%
Cc1nn(C)c(C)c1CNC(=O)c1cc2n(n1)C(C(F)(F)F)CC(c1cccs1)N2 (stereo unspecified)	?	-3%
COc1cc(OC)c(NC(=O)CSc2nc3ccncc3[nH]2)cc1Cl	-7%	-30%
Cc1cccc(C(=O)Nc2ccccc2C(=O)OCC(=O)Nc2ccc(C#N)cc2)c1	32µM*	-5%
FC(F)(F)c1ccc(C2[C@H]3CN(Cc4ccc(-c5ccccc5)cc4)[C@H](c4ccccc4)C34CC2(c2ccccc2)C4)cc1 (stereo partly specified)	13µM*	3%
Cc1ccc2c(c1)c1c3n2CCN(C(=O)CN2CCN(C)CC2)C3CCC1 (stereo unspecified)	-10%	-3%
COc1ccc(-c2nc3sc(CCNC(=O)Cc4ccc(F)cc4)c(C)n3n2)cc1	24%	-3%
CCCC(=O)Nc1nc(C)c(-c2csc(Nc3ccccc3C)n2)s1	-27%	2%
CCCCOc1ccc(CNC(=O)NS(=O)(=O)c2ccc(OCC)cc2)cc1	20µM*	0%
S=C(Nc1ccccc1)Nc1nc2ccccc2n1CCOc1ccc(Cl)cc1	10µM*	3%
COc1cc2c(=O)n(Cc3ccccc3Cl)c(=O)n(CC(=O)Nc3ccc(C)c(C)c3)c2cc1OC	-3%	-1%
CC(=O)c1ccc(-c2ccc(-c3cc(=O)oc4c(C(C)C)ccc(C)c34)cc2)cc1	8.9µM*	-2%
COc1cc2c(cc1NC(=O)c1cccnc1)oc1ccccc12	?	-8%
COc1ccc(S(=O)(=O)c2c(Nc3c(C)cccc3C)sc(C(=O)c3ccc4c(c3)OCO4)c2N)cc1	7.9µM*	-3%
Cc1ccccc1Cn1c(=O)n(CCCCCC(=O)NCc2ccc3c(c2)OCO3)c(=O)c2sccc21	16%	-1%
COc1ccc(N2CCN(c3oc(/C=C/c4cccc(OC)c4)nc3C#N)CC2)cc1	6%	4%
CC(C)(C)c1ccc(OCCn2cc(C(=O)c3ccco3)c3ccccc32)cc1	-1%	-7%
CC1(C)CC(=O)c2cc(NC(=O)c3ccccc3)c(=O)oc2C1	-10%	-3%
SMILES	Cruzain inh noDet	Cruzain inh Det
COC(=O)C1=NN(c2ccccc2)C2(S1)S/C(=C\c1ccccc1)C(=O)N2c1ccccc1 (stereo unspecified)	10µM*	2%
COc1ccc(S(=O)(=O)N2CCC(n3c(C(F)(F)F)nc4cccnc43)CC2)cc1OC	?	-2%
O=C(Cn1c2ccccc2c(=O)c2ccccc21)N/N=C/c1cc([N+](=O)[O-])ccc1N1CCCCC1	10µM*	0%
Cc1ccc2c(=O)c3ccccc3n(CCCN)c2c1C	-4%	0%
COc1cccc(Nc2ncc3nc(-c4ccccc4)c(=O)n(Cc4cccs4)c3n2)c1	5µM*	1%
O=C(Nc1cccc(Cl)c1)Nc1cccc(Cl)c1	2%	-11%
CN1CCC[C@@H]1c1cccnc1.O=C(O)c1ccccc1O.O=C([OH2+])c1ccccc1O.O=C([OH2+])c1ccccc1O.[Mn]	-1%	1%
Cc1ccc(S(=O)(=O)N(CCc2ccccc2)CC(=O)Nc2cc(C)ccc2C)cc1	4%	1%
O=C(N/N=C\c1ccc2c(c1)OCO2)c1ccco1	0%	-8%
CNC(=O)/C(C#N)=C/c1ccc(-c2ccc(OC)cc2[N+](=O)[O-])o1	0%	3%
